Experimental data from article PMC5540273 (PLoS ONE, 2017).

Legend:
Details in all cases: concentration: 1 μM, replicates: in singlicate; n = 1
[1] = tested on: ADCK4
[2] = tested on: AKT1
[3] = tested on: AKT2
[4] = tested on: AKT3
[5] = tested on: ALK
[6] = tested on: T1, AMPK-alpha1
T1 construct: gene PRKAA1

[7] = tested on: T2, AMPK-alpha2
T2 construct: gene PRKAA2

[8] = tested on: ANKK1
[9] = tested on: T3, ARK5
T3 construct: gene NUAK1

[10] = tested on: T4, ASK1
T4 construct: gene MAP3K5

[11] = tested on: T5, ASK2
T5 construct: gene MAP3K6

[12] = tested on: AURKA
[13] = tested on: AURKB
[14] = tested on: AURKC
[15] = tested on: AXL
[16] = tested on: T6, BIKE
T6 construct: gene BMP2K

[17] = tested on: BLK
[18] = tested on: BMPR1A
[19] = tested on: BMPR1B
[20] = tested on: BMPR2
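Further: KINOMEscan kinase panel screen.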

| SMILES | %Inh [1] | %Inh [2] | %Inh [3] | %Inh [4] | %Inh [5] | %Inh [6] | %Inh [7] | %Inh [8] | %Inh [9] | %Inh [10] | %Inh [11] | %Inh [12] | %Inh [13] | %Inh [14] | %Inh [15] | %Inh [16] | %Inh [17] | %Inh [18] | %Inh [19] | %Inh [20] |
| --- | --- | --- | --- | --- | --- | --- | --- | --- | --- | --- | --- | --- | --- | --- | --- | --- | --- | --- | --- | --- |
| COc1ccc(C)c(Nc2ccnc(Nc3ccc(-c4cnc[nH]4)cc3)n2)c1.Cl [GW784041] | 53% | 14% | 0% | 8% | 0% | 30% | 0% | 0% | 99.3% | 0% | 0% | 20% | 8% | 56% | 0% | 37% | 59% | 70% | 99.9% | 0% |
| Cc1ccc(O)cc1Nc1ccnc2ccc(C(C)(C)C)cc12 [GW856805] | 88% | 27% | 29% | 18% | 44% | 8% | 19% | 7% | 0% | 1% | 32% | 30% | 36% | 24% | 42% | 9% | 95.1% | 16% | 79% | 33% |
| Cl.Cl.NCC(NC(=O)c1cc(-c2cccnc2)c(-c2ccnc3[nH]ccc23)s1)c1ccccc1 (stereo not shown) [GSK1323434] | 71% | 7% | 10% | 86% | 23% | 0% | 0% | 0% | 0% | 0% | 16% | 15% | 19% | 36% | 23% | 63% | 40% | 0% | 51% | 5% |
| N#CC1(c2cccc(C(=O)Nc3cccc(Oc4ccc5nc(NC(=O)C6CC6)sc5n4)c3)c2)CC1 | 2% | 27% | 6% | 0% | 15% | 17% | 27% | 0% | 0% | 0% | 3% | 0% | 57% | 48% | 62% | 1% | 95.2% | 0% | 0% | 0% |
| COc1cc(Nc2nccc(N3CCC(NS(=O)(=O)c4ccc(NC(C)=O)cc4)CC3)n2)cc(OC)c1OC [GSK1379825] | 96.2% | 0% | 15% | 0% | 32% | 17% | 50% | 0% | 43% | 0% | 9% | 59% | 71% | 71% | 14% | 75% | 50% | 29% | 0% | 0% |
| Cc1ccc(C)c(NC(=O)Nc2ccc(C)c(-c3ccc(C(=O)Nc4ccncc4)cc3)c2)c1 [GSK1398473] | 25% | 0% | 0% | 0% | 38% | 15% | 0% | 0% | 17% | 0% | 0% | 0% | 21% | 22% | 90% | 13% | 0% | 0% | 0% | 0% |
| COc1cccc(-c2nc(-c3ccccc3)[nH]c2-c2ccncc2)c1 [SB-610250] | 77% | 0% | 0% | 0% | 18% | 17% | 2% | 0% | 0% | 2% | 11% | 0% | 39% | 0% | 15% | 0% | 60% | 0% | 0% | 0% |
| CCNC(=O)/C=C/c1n[nH]c2cc(Sc3ccccc3C(=O)NC)ccc12 | 0% | 6% | 18% | 3% | 2% | 7% | 14% | 5% | 10% | 0% | 0% | 86% | 97.4% | 84% | 76% | 48% | 7% | 12% | 30% | 1% |
| CN(C)CCOc1ccc(-c2cc(-c3ccc(Cl)c(O)c3)c(-c3ccncc3)[nH]2)cc1.Cl.Cl [SB-684387] | 21% | 0% | 0% | 55% | 18% | 0% | 11% | 8% | 1% | 15% | 0% | 21% | 0% | 0% | 0% | 0% | 64% | 90.6% | 29% | 10% |
| O=C(O)C(F)(F)F.O=c1[nH]ccc2nc(N[C@@H]3CCNC3)nc(Nc3cc(Cl)cc(Cl)c3)c12 [GSK2188764] | 14% | 0% | 0% | 0% | 90.5% | 87% | 90% | 97.1% | 99.5% | 0% | 4% | 97.3% | 75% | 69% | 92.1% | 97.6% | 0% | 0% | 0% | 70% |
| Cc1nn2c(=O)cc(N3CCO[C@H](C)C3)nc2n1Cc1cccc(Cl)c1Cl [GSK2373693] | 2% | 0% | 7% | 4% | 22% | 0% | 11% | 0% | 0% | 8% | 0% | 35% | 17% | 6% | 4% | 17% | 17% | 35% | 0% | 35% |
| Nc1ncc(-c2cn[nH]c2)c2scc(-c3ccc4c(c3)CCN4C(=O)Cc3ccccc3)c12 [GSK2593067] | 0% | 0% | 2% | 0% | 0% | 11% | 16% | 1% | 26% | 5% | 21% | 13% | 98.6% | 87% | 98.8% | 67% | 96% | 0% | 0% | 0% |
| O=C(Nc1c(F)cccc1F)c1cc(C(=O)c2ccccc2F)c[nH]1 [GSK1326180] | 20% | 0% | 0% | 0% | 33% | 0% | 0% | 2% | 0% | 8% | 0% | 0% | 0% | 0% | 24% | 0% | 0% | 6% | 0% | 1% |
| CC(C)(C)c1ccc(C(=O)Nc2cn3cc(-n4ccnc4)ccc3n2)cc1 | 19% | 6% | 0% | 0% | 0% | 14% | 0% | 82% | 2% | 80% | 6% | 0% | 24% | 0% | 0% | 0% | 0% | 3% | 0% | 8% |
| CC(=O)Nc1cn2nc(Oc3cccc(NC(=O)c4cccc(C(F)(F)F)c4)c3)ccc2n1 | 9% | 20% | 0% | 16% | 9% | 0% | 8% | 0% | 12% | 0% | 0% | 0% | 60% | 74% | 51% | 18% | 98.2% | 10% | 0% | 0% |
| CS(=O)(=O)c1cccc(CNc2nc(Nc3ccc4c(c3)CCC(=O)N4)ncc2C(F)(F)F)c1 | 4% | 0% | 0% | 0% | 0% | 7% | 0% | 3% | 86% | 0% | 0% | 97.8% | 96.7% | 71% | 23% | 82% | 0% | 0% | 0% | 39% |
| Cc1ccc(NC(=O)c2cccc(N3CCCCC3)c2)cc1-c1ccc(C(=O)NCC2CC2)cc1 [GSK1917008] | 1% | 0% | 8% | 2% | 19% | 0% | 28% | 3% | 28% | 12% | 11% | 0% | 0% | 7% | 5% | 13% | 72% | 0% | 2% | 0% |
| CCNc1nccc(-c2c(-c3ccc(F)cc3)ncn2C2CCN(C)CC2)n1 | 8% | 4% | 0% | 0% | 0% | 0% | 0% | 0% | 0% | 15% | 0% | 0% | 0% | 8% | 0% | 13% | 3% | 0% | 0% | 0% |
| CN(c1ccc(NC(=O)Nc2cccc(Cl)c2)cc1)c1ccnc(N)n1.Cl [GW830707] | 6% | 23% | 3% | 12% | 0% | 0% | 18% | 0% | 0% | 2% | 15% | 28% | 68% | 70% | 37% | 4% | 0% | 0% | 0% | 52% |
| COC(=O)Nc1nc2ccc(Oc3ccc(CC(=O)Nc4cc(C(F)(F)F)ccc4F)cc3)cc2[nH]1 [GW680903] | 42% | 0% | 0% | 0% | 36% | 0% | 0% | 1% | 7% | 3% | 0% | 0% | 60% | 52% | 23% | 3% | 32% | 6% | 0% | 1% |
